# The whole screen tested about 52,000 compounds, of which about 4,300 (8.3%) were called active. The full list was thinned out, with actives kept by preference. Values without a mark were called inactive. Rule as the data show it: active = survival mostly below about 52% (no sharp cut-off); inactive = mostly above about 56%.
# Tested on: DeltatarO mutant
# Assay: S. aureus survival, RN4220 and DeltatarO strains – OD600, teichoic acid synthesis inhibitors, primary screen (AID 463173)
# Settings: S. aureus RN4220 wild type/DeltatarO growth, OD600, 18 h, stronger effect = lower value, screened at 18.75 µg/mL (by protocol)
row,Structure (SMILES),survival
1,O=C(CSc1nnc(-c2ccccc2)c(-c2ccccc2)n1)NC1CCCC1,77%
2,CCc1ccc(NC(=O)c2sc3nc(C)cc(C)c3c2NC(=O)c2ccccc2OC)cc1,69%
3,Cc1ccc2nc(CSc3nnc(NC(=O)COc4ccccc4F)s3)cc(=O)n2c1,70%
4,COc1ccc(-c2noc(-c3cccnc3NCc3ccco3)n2)cc1,98%
5,CCOC(=O)CNS(=O)(=O)c1cc(-c2nnc(Nc3cccc(O)c3)c3ccccc23)ccc1C,39% (active)
6,CCOc1ccc(CC(=O)NCCc2csc(-c3ccc(C)cc3)n2)cc1,88%
7,O=[N+]([O-])c1cc(-c2nc(-c3ccccc3)no2)ccc1NCc1cccnc1,47% (active)
8,Nc1c(C(=O)Nc2ccccc2Cl)c2ccccn2c1C(=O)c1ccc(Cl)cc1,80%
9,COc1ccccc1NC(=O)Cn1nc(-c2ccc(C)cc2)c2c(c1=O)CCCC2,42%
10,O=C(Cn1c(=O)sc2ccccc21)Nc1ccc(O)cc1,70%
11,COc1ccc(C(=O)Nc2nnc(S(=O)(=O)N(C)c3ccc(Cl)cc3)s2)cc1OC,83%
12,CCOC(=O)N1CCN(Cc2nc3cc([N+](=O)[O-])ccc3n2C(C)C)CC1,92%
13,CN(C)C=NC(=O)c1cc2c(n(-c3ccccc3)c1=O)CC(C)(C)CC2=O,46%
14,O=C(NCc1ccc2c(c1)CCN2C(=O)c1ccccc1)c1ccccc1,79%
15,CCCSc1ncc(Cl)c(C(=O)Nc2c(C(=O)c3ccc(C)cc3)oc3ccccc23)n1,56%
16,CCCc1nnc(NC(=O)c2nc(SCC)ncc2Cl)s1,76%
17,O=C(CSc1ncc2c(n1)-c1ccc(Cl)cc1N(Cc1ccccc1)S2(=O)=O)Nc1ccc(F)c(F)c1,131%
18,CCOc1ccc(CCNc2ncnc3onc(C)c23)cc1OCC,71%
19,CCOC(=O)c1ccc(NC(=O)C2(S(=O)(=O)c3ccc(Cl)cc3)CC2)cc1,75%
20,Cc1c(Cl)cccc1Nc1nn2c(=O)c3ccc(C(=O)NCCc4ccccc4)cc3nc2s1,98%
21,CCC(=O)N1CCc2cc(S(=O)(=O)CCC(=O)N3CCN(c4cccc(C)c4C)CC3)ccc21,98%
22,CC1(C)CC2CC(C)(CN2C(=O)c2cc(-c3ccccc3)on2)C1 (stereo unspecified),99%
23,Cc1ccc(C2C=C(c3ccccc3)Nc3nc(NS(=O)(=O)c4ccccc4)nn32)cc1 (stereo unspecified),68%

row,Structure (SMILES),survival
1,CCOc1ccc(NC(=O)CCS(=O)(=O)c2ccc(Br)s2)cc1,82%
2,CCCCSCCCNC(=O)C1CCN(Cc2nc(-c3ccc(CC)cc3)oc2C)CC1,46% (active)
3,COc1ccc(CCN2C(=O)c3[nH]nc(-c4ccccc4O)c3C2c2cccc(OC)c2)cc1 (stereo unspecified),66%
4,CCOC(=O)c1cccc(NC(=O)[C@@H](c2ccccc2)N2Cc3ccccc3C2=O)c1,58%
5,Cc1cccc(C(=O)OCc2cc(=O)n3nc(C4CCCCC4)sc3n2)c1,78%
6,COC(=O)c1ccc(Cn2nnc3sc4c(c3c2=O)CCC(C)C4)cc1 (stereo unspecified),79%
7,CCc1ccc(C(=O)c2cn(CC(=O)Nc3ccc4c(c3)OCCO4)c3ccc(CC)cc3c2=O)cc1,72%
8,Cc1ccc(OCCn2c(CNc3cccc(C)c3)nc3ccccc32)cc1,-3% (active)
9,CCC(CC)C(=O)OCc1cc(=O)n2nc(C3CCCCC3)sc2n1,88%
10,COc1ccc(NC(=O)C2CCCN(c3cnccn3)C2)c(OC)c1 (stereo unspecified),107%
11,Cc1cccc(C)c1NC(=O)c1csc2c1CCCC2,90%
12,CCn1c(=O)c2cc(C(=O)N(CC(C)C)CC(C)C)sc2c2ccccc21,-4% (active)
13,COc1cccc(C(c2sc3nc(-c4ccco4)nn3c2O)N2CCN(C)CC2)c1 (stereo unspecified),88%
14,O=C(c1ccco1)N1CCN(C(c2ccccc2)c2nnnn2Cc2ccccc2)CC1 (stereo unspecified),88%
15,COc1ccccc1N1CCN(c2ncnc3c2cnn3-c2cccc(Cl)c2)CC1,-2% (active)
16,Cc1ccc(-c2nn(-c3ccc(F)cc3)c3c2cnc2cc(F)c(F)cc23)cc1,82%
17,CC1=C(C(=O)Nc2cccc(C(F)(F)F)c2)C2(CCCCC2)OC1=O,95%
18,COc1cccc(CNC(=O)C2CCCN(S(=O)(=O)c3ccc4c(ccn4C)c3)C2)c1OC (stereo unspecified),101%
19,COc1ccc(-c2noc(CN(C(=O)c3cc(OC)c(OC)cc3OC)C(C)C)n2)cc1,74%
20,Cc1nc2nc(SCC(=O)NCCc3ccc(Cl)cc3)nn2c(C)c1Cc1c(F)cccc1Cl,0% (active)
21,O=C(Cc1ccc(F)cc1)Nc1nnc2n1CCS2,52% (active)
22,CC(C)OCCCNC(=O)CN1C(=O)COc2ccc(S(=O)(=O)N3CCOCC3)cc21,79%
23,O=S(=O)(Nc1cccc(C(F)(F)F)c1)c1ccc(NS(=O)(=O)c2ccc3c(c2)OCCO3)cc1,6% (active)
